The campaign covered roughly 5,500 compounds. About 2,000 (36%) were called active. Roughly 18% stayed inconclusive and do not appear here. No stated cut-off is given here; in the data, active means normalized growth mostly below about 0.91 (no sharp cut-off); inconclusive means no clear call, values can overlap the other calls; inactive means mostly above about 0.92. Some of the results follow.
Experiment: chemical genetic growth profiling, strain panel (AID 1159580);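 further: tested at 20 µM; growth read once vehicle control cultures reached saturation at 30 °C; 1 = growth at the plate median or of vehicle wells; lower values mean less growth of the strain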
Conditions: growth OD

Measured: normalized growth

Cc1cc(O)c(C)c2c1C(=O)Oc1c(C)c(O)c(C(=O)O)c(C)c1O2
inactive: S. cerevisiae deletion strains, locus YAL013W, strain DEP1, hits give low values 0.997 | S. cerevisiae deletion strains, locus YBR021W, strain FUR4, hits give low values 0.966 | S. cerevisiae deletion strains, locus YBR229C, strain ROT2, hits give low values 0.993 | S. cerevisiae deletion strains, locus YCL029C, strain bik1, hits give low values 0.973 | S. cerevisiae deletion strains, locus YDL035C, strain GPR1, hits give low values 0.998 | S. cerevisiae deletion strains, locus YDL074C, strain BRE1, hits give low values 1 | S. cerevisiae deletion strains, locus YDL101C, strain DUN1, hits give low values 0.988 | S. cerevisiae deletion strains, locus YDL134C, strain PPH21, hits give low values 0.98 | S. cerevisiae deletion strains, locus YDL185W, strain tfp1, hits give low values 0.989 | S. cerevisiae deletion strains, locus YDL192W, strain arf1, hits give low values 0.983 | S. cerevisiae deletion strains, locus YDR101C, strain arx1, hits give low values 0.974 | S. cerevisiae deletion strains, locus YDR150W, strain NUM1, hits give low values 0.999 | S. cerevisiae deletion strains, locus YDR162C, strain NBP2, hits give low values 1.02 | S. cerevisiae deletion strains, locus YDR318W, strain mcm21, hits give low values 0.971 | S. cerevisiae deletion strains, locus YDR388W, hits give low values 0.98 | S. cerevisiae deletion strains, locus YDR502C, strain sam2, hits give low values 0.982 | S. cerevisiae deletion strains, locus YEL061C, strain CIN8, hits give low values 1 | S. cerevisiae deletion strains, locus YER110C, hits give low values 0.978 | S. cerevisiae deletion strains, locus YER155C, strain BEM2, hits give low values 0.991 | S. cerevisiae deletion strains, locus YER167W, strain BCK2, hits give low values 0.994 | S. cerevisiae deletion strains, locus YGL078C, strain dbp3, hits give low values 0.968 | S. cerevisiae deletion strains, locus YGL086W, strain mad1, hits give low values 0.977 | S. cerevisiae deletion strains, locus YGL248W, strain PDE1, hits give low values 0.989 | S. cerevisiae deletion strains, locus YGR078C, strain PAC10, hits give low values 1.01 | S. cerevisiae deletion strains, locus YGR135W, strain pre9, hits give low values 1 | S. cerevisiae deletion strains, locus YGR229C, strain SMI1, hits give low values 1.01 | S. cerevisiae deletion strains, locus YGR252W, strain gcn5, hits give low values 0.961 | S. cerevisiae deletion strains, locus YHR030C, strain SLT2, hits give low values 0.989 | S. cerevisiae deletion strains, locus YHR079C, strain IRE1 (second series), hits give low values 0.982 | S. cerevisiae deletion strains, locus YHR094C, strain hxt1, hits give low values 0.979 | S. cerevisiae deletion strains, locus YHR129C, strain ARP1, hits give low values 0.997 | S. cerevisiae deletion strains, locus YHR200W, strain rpn10, hits give low values 0.978 | S. cerevisiae deletion strains, locus YIL066C, strain RNR3, hits give low values 0.988 | S. cerevisiae deletion strains, locus YIL073C, strain SPO22, hits give low values 0.999 | S. cerevisiae deletion strains, locus YIL125W, strain kgd1, hits give low values 0.983 | S. cerevisiae deletion strains, locus YIR030C, strain dcg1, hits give low values 0.991 | S. cerevisiae deletion strains, locus YJL095W, strain BCK1, hits give low values 1.01 | S. cerevisiae deletion strains, locus YJL134W, strain LCB3, hits give low values 0.989 | S. cerevisiae deletion strains, locus YJL168C, strain set2, hits give low values 0.974 | S. cerevisiae deletion strains, locus YJL187C, strain SWE1 (second series), hits give low values 0.988 | S. cerevisiae deletion strains, locus YJR043C, strain POL32, hits give low values 1.01 | S. cerevisiae deletion strains, locus YJR075W, strain HOC1, hits give low values 1.01 | S. cerevisiae deletion strains, locus YKL009W, strain mrt4, hits give low values 0.964 | S. cerevisiae deletion strains, locus YKL068W, hits give low values 0.985 | S. cerevisiae deletion strains, locus YKL085W, strain MDH1 (second series), hits give low values 0.992 | S. cerevisiae deletion strains, locus YKL085W, strain MDH1, hits give low values 0.992 | S. cerevisiae deletion strains, locus YKL190W, strain CNB1, hits give low values 1 | S. cerevisiae deletion strains, locus YKR001C, strain vps1, hits give low values 0.982 | S. cerevisiae deletion strains, locus YLR039C, strain RIC1, hits give low values 1.01 | S. cerevisiae deletion strains, locus YLR058C, strain SHM2, hits give low values 0.997 | S. cerevisiae deletion strains, locus YLR102C, strain apc9, hits give low values 0.988 | S. cerevisiae deletion strains, locus YLR262C, strain YPT6, hits give low values 1 | S. cerevisiae deletion strains, locus YLR268W, strain sec22, hits give low values 0.99 | S. cerevisiae deletion strains, locus YLR330W, strain CHS5, hits give low values 0.998 | S. cerevisiae deletion strains, locus YLR342W, strain FKS1 (second series), hits give low values 0.983 | S. cerevisiae deletion strains, locus YLR371W, strain rom2, hits give low values 0.976 | S. cerevisiae deletion strains, locus YLR418C, strain cdc73, hits give low values 0.974 | S. cerevisiae deletion strains, locus YML016C, strain PPZ1, hits give low values 0.99 | S. cerevisiae deletion strains, locus YML032C, strain rad52, hits give low values 0.965 | S. cerevisiae deletion strains, locus YML124C, strain tub3, hits give low values 0.991 | S. cerevisiae deletion strains, locus YMR078C, strain ctf18, hits give low values 0.973 | S. cerevisiae deletion strains, locus YMR223W, strain ubp8, hits give low values 0.966 | S. cerevisiae deletion strains, locus YMR263W, strain SAP30, hits give low values 1 | S. cerevisiae deletion strains, locus YMR307W, strain GAS1, hits give low values 0.976 | S. cerevisiae deletion strains, locus YNL067W, strain RPL9B, hits give low values 1 | S. cerevisiae deletion strains, locus YNL128W, strain TEP1, hits give low values 0.998 | S. cerevisiae deletion strains, locus YNL153C, strain GIM3, hits give low values 1 | S. cerevisiae deletion strains, locus YNL233W, strain BNI4, hits give low values 0.997 | S. cerevisiae deletion strains, locus YNL250W, strain rad50, hits give low values 0.972 | S. cerevisiae deletion strains, locus YNL271C, strain bni1, hits give low values 0.966 | S. cerevisiae deletion strains, locus YNL298W, strain CLA4, hits give low values 0.967 | S. cerevisiae deletion strains, locus YNL307C, strain MCK1, hits give low values 0.972 | S. cerevisiae deletion strains, locus YNL322C, strain KRE1, hits give low values 1 | S. cerevisiae deletion strains, locus YNR052C, strain pop2, hits give low values 0.967 | S. cerevisiae deletion strains, locus YOL006C, strain TOP1, hits give low values 0.986 | S. cerevisiae deletion strains, locus YOL012C, strain htz1 0.731 | S. cerevisiae deletion strains, locus YOL147C, strain pex11, hits give low values 0.988 | S. cerevisiae deletion strains, locus YOR061W, strain CKA2, hits give low values 0.99 | S. cerevisiae deletion strains, locus YOR069W, strain VPS5, hits give low values 0.99 | S. cerevisiae deletion strains, locus YOR136W, strain idh2, hits give low values 0.979 | S. cerevisiae deletion strains, locus YOR144C, strain elg1, hits give low values 0.985 | S. cerevisiae deletion strains, locus YOR184W, strain ser1, hits give low values 0.942 | S. cerevisiae deletion strains, locus YOR316C, strain cot1, hits give low values 0.977 | S. cerevisiae deletion strains, locus YPL055C, strain LGE1, hits give low values 1.04 | S. cerevisiae deletion strains, locus YPL241C, strain CIN2, hits give low values 0.972 | S. cerevisiae deletion strains, locus YPR119W, strain clb2, hits give low values 0.979 | S. cerevisiae deletion strains, locus YPR141C, strain kar3, hits give low values 0.972 | S. cerevisiae deletion strains, locus YPR163C, strain tif3, hits give low values 0.983 | S. cerevisiae deletion strains, locus YPR167C, strain met16, hits give low values 0.985 | S. cerevisiae deletion strains, strain wtn01, hits give low values 0.98 | S. cerevisiae strains, strain wild type, hits give low values 1

— PubChem BioAssay AID1159580 (chemical genetic matrix, 2015)
